Assay outcomes: PubChem BioAssay, National Center for Advancing Translational Sciences (NCATS)
The entries come from a sample that favours hits as a whole.
RE007 growth inh: less growth of the S. pombe RE007 Vpr strain; S. pombe RE007 Vpr strain, BacTiter-Glo ATP luminescence, 24 h; hit rate 0.21% among 360,000; Potency, µM (titrated, usually from 92.2 µM), for inactives: at the top dose activity change, negative = less growth, actives largely listed as inhibitors; AID 651644; active = well fitted falling curve with a large enough effect; inconclusive = small, poorly fitted or top-dose-only effect; inactive = no such curve, though single readings can be large or run the other way; note: potency is the fitted concentration of half-maximal effect; % is set by controls: 0 for no effect and ±100 for the full control effect; nearly all actives have a fitted effect of over 50% in size
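Fission yeast RE007 carrying one integrated HIV-1 vpr copy, seeded at OD 0.01 in PMG+AL medium with 23 nL pinned compound. Grown 24 h at 30 degrees; viability read by BacTiter-Glo luminescence after 5 min.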
LmPK inhibitor: blocks Leishmania mexicana pyruvate kinase activity | hit rate 0.37% among 290,000 | Potency, µM (highest dose often 57.5 µM), inactives show at the top dose activity change, negative = inhibition, actives largely listed as inhibitors | purified LmPK, Kinase-Glo ATP luminescence, 1 h | AID 1721; note: potency is the fitted concentration of half-maximal effect; % is set by controls: 0 for no effect and ±100 for the full control effect
Target sequence (Q27686 whole entry, looked up): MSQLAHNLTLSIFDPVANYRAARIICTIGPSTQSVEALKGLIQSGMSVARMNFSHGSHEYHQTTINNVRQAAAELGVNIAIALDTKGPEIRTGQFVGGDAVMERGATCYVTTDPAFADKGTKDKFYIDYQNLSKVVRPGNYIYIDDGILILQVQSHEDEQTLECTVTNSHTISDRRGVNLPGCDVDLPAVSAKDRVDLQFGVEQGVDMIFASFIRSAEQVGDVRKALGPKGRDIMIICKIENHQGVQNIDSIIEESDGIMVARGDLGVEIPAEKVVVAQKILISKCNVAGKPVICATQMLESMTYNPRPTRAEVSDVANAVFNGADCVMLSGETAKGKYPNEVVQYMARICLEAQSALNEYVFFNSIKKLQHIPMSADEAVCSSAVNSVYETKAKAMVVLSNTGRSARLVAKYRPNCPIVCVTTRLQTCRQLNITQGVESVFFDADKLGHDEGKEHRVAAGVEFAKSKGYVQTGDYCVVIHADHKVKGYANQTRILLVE
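Purified LmPK (0.1 nM) with 0.5 mM PEP and 0.1 mM ADP in imidazole buffer pH 7.2 with MgCl2/KCl, 1 h at room temperature. ATP formed was read by luciferase luminescence and normalized to no-enzyme and uninhibited controls.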
Shiga toxin inh: Shiga toxin inhibition; hit rate 9.2% among 290,000; inhibition, % at 38.7 µM; Vero cells, Shiga toxin protein synthesis inhibition reporter; in the data active = inhibition mostly above about 28%, no sharp cut-off; inactive = mostly below about 43%; note: 0% is about no effect
Giardia FBPA inh: inhibitors of Giardia lamblia fructose-1,6-bisphosphate aldolase; A8B2U2; purified Giardia FBPA; Potency, µM (top dose mostly 59.6 µM), without a hit: at the top dose activity, negative = inhibition, hits mostly inhibitors; hit rate 0.71% among 290,000; note: potency is the fitted concentration of half-maximal effect; % is set by controls: 0 for no effect and ±100 for the full control effect; nearly all actives have a fitted effect of over 55% in size
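Giardia FBPA (40 nM reagent) was preincubated 10 min at RT with compound (up to 57.5 uM final), then substrate plus GAPDH/TPI/NAD/arsenate coupling system with diaphorase/resazurin was added; resorufin fluorescence (525/598 nm) was read after 20 min.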
Cycloheximide cs: counter-screen for Shiga toxin inhibitors: cycloheximide protein synthesis inhibition | cell reporter, cycloheximide protein synthesis inhibition counterscreen | max response, % | hit rate 12% among 300,000; in the data active = max response mostly above about 13%, no sharp cut-off; inactive = mostly below about 14%; note: read at 38.3 µM for the half of the compounds with a filed dose; 0% is about no effect
Tb PYK inh: inhibitors of Trypanosoma brucei pyruvate kinase | Q57TT1 | TbPYK enzyme, Kinase-Glo Plus ATP luminescence, 45 min | Potency, µM (top dose mostly 76.8 µM), inactives show top-dose activity, negative = inhibition, usual class: inhibitors | hit rate 0.12% among 410,000; note: potency is the fitted concentration of half-maximal effect; % is set by controls: 0 for no effect and ±100 for the full control effect; nearly all actives have a fitted effect of over 50% in size
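Quantitative HTS: titrated library compounds versus trypanosomal pyruvate kinase in TEA buffer (pH 7.2) containing KCl, MgCl2, BSA and Tween-20. Reactions were initiated with ADP, 130 uM final. Kinase-Glo Plus luminescence was read after 45 min at RT.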
Starred values were filed as active, the others as inactive; u = inconclusive; x = no result shown; + = active, no number; ! = not confirmed by another sample; [ ] = another dose, or the depositor's remark. Unless noted, calls come from the whole dose curve; as a rule, active = well fitted curve in the direction sought with a large enough effect; inconclusive = small, poorly fitted or top-dose-only effect, or another doubt; inactive = no such curve, though single readings can be large; an effect the other way counts as inactive or inconclusive.

SMILES	RE007 growth inh	LmPK inhibitor	Shiga toxin inh	Giardia FBPA inh	Cycloheximide cs	Tb PYK inh
COc1cccc([C@@H]2Oc3ccc(OC)cc3C(=O)[C@H]2OC(=O)N[C@H]2CCCc3ccccc32)c1	x	x	x	-5.0%	x	x
CNC(=O)[C@H]1O[C@@H](n2cnc3c(NCc4ccc(N)cc4)ncnc32)[C@H](O)[C@H]1O	x	x	x	-1.3%	x	x
COC(=O)c1ccc(CSc2nc3c(c(=O)[nH]2)CCC3)cc1	6.0%	x	x	x	x	4.5%
S=C(NCc1ccc(Cl)cc1Cl)NC1CCCCC1	u	3.5%	18.7	1.9%	11.8	0.8%
Cc1ccc(-n2sc3ccccc3c2=O)cc1	6.31µM*	20µM*	31.2	u	18.2*	7.94µM*
O=C(CSc1nncs1)Nc1nnc(-c2ccccc2)o1	2.6%	-2.8%	-11.3	x	-1.9	-4.4%
CN1C(=O)/C(=C\c2ccc(N3CCCCCC3)cc2)C(=O)NC1=S	-2.0%	-0.6%	-0.7	-13.1%	16.6	u
Cc1csc(SCC(=O)Nc2ccc3c(c2)OCCO3)n1	14.5%	-1.5%	74.7*	-0.6%	41.5*	-4.0%
Cc1ccc(NC(=O)c2noc3c2CCCCC3)cc1C	-21.3%	-1.7%	107.2*	4.5%	42.7*	5.4%
CC1(C(=O)Nc2cccc(NS(C)(=O)=O)c2)Cc2c(-c3ccc(C(N)=O)cc3)ccnc2O1 (stereo not drawn)	-16.3%	x	x	x	x	2.0%
Cc1ccc(O)c(NC(=O)c2noc3c2CCCC3)c1	x	x	x	x	x	-1.5%
N#Cc1c(N)c(C#N)c(-c2ccc3c(c2)OCO3)c2c1CCCC2	-2.2%	1.0%	11.3	9.8%	-1.1	3.3%
Nn1c(-c2ccccc2Cl)nnc1-c1ccccc1Cl	-11.6%	-5.2%	+	-17.7%	31.8*	1.0%
C[C@@H]1CN([C@@H](C)CO)C(=O)c2cc(N(C)C)ccc2O[C@@H](C)CCCCO[C@@H]1CN(C)Cc1ccc2c(c1)OCO2	9.3%	x	x	x	x	u
O=C(NCc1ccccc1)c1nc(S(=O)(=O)Cc2ccc(F)cc2)ncc1Cl	x	x	x	x	x	0.8%
O=C(/C=C/c1cccs1)N1CCN(Cc2ccc3c(c2)OCO3)CC1	1.0%	-4.3%	12.9	3.8%	-0.9	-10.1%
S=c1[nH]nc(-c2cccnc2)n1Cc1ccccc1	-0.7%	u	-4.8	-3.3%	-2.7	u
NC(C(=O)O)C(O)c1ccc(O)c(O)c1 (stereo not drawn)	x	x	x	x	x	-3.7%
Cc1ccc(-n2sc3cc(F)ccc3c2=O)c(C)c1	11.2µM*	x	x	x	x	10µM*
Cc1coc2cc3oc(=O)c4c(c3cc12)CCC4	x	-7.5%	11.5	4.8%	-4.9	x
C[C@@H]1CC[C@H]2[C@H](C)[C@H]3CC[C@@]4(O)[C@@H]5CC(=O)[C@H]6CC(=O)CC[C@]6(C)[C@H]5C[C@H]4[C@@H]3CN2C1	x	x	-8.6	-0.2%	-9.1	x
CC(O)c1cccc2cc(C(O)CNC(C)(C)C)oc12 (stereo not drawn)	x	x	-9.0	-1.9%	-9.6	x
Clc1ccccc1N/N=C/c1ccc2c(c1)OCO2	22.5%	u	115.5*	0.8%	75.9*	-17.3%
CS(=O)(=O)N(CC(=O)Nc1ccc2c(c1)OCCO2)c1ccc2c(c1)OCO2	-8.1%	0.6%	14.8	-9.3%	10.3*	-1.0%
O=C(NCCc1ccccn1)c1ccc(OC2CCN(CCc3ccccc3)CC2)cc1	-14.9%	-9.8%	65.0*	x	42.0*	0.0%
SMILES	RE007 growth inh	LmPK inhibitor	Shiga toxin inh	Giardia FBPA inh	Cycloheximide cs	Tb PYK inh
Cc1ccc(NC(=O)c2ccncc2)cc1S(=O)(=O)N(C)C	3.3%	-1.2%	7.3	1.3%	0.1	7.8%
Cc1ccccc1NC(=O)C1CCN(S(=O)(=O)c2c(C)noc2/C=C/c2ccco2)CC1	x	x	x	x	x	0.5%
Cc1ccc(C(=O)OCC(=O)Nc2ccc3c(c2)OCO3)c(O)c1	-3.9%	x	x	x	x	0.2%
Cc1c(Br)c([N+](=O)[O-])nn1CC(=O)Nc1ccc(Cc2ccncc2)cc1	11.6%	4.5%	-4.7	-7.3%	4.9	1.5%
COCCN1C(=O)C(O)=C(C(=O)c2cccs2)C1c1ccccc1 (stereo not drawn)	8.0%	-2.1%	10.7	2.9%	5.7	32.0%
COc1ccc(Cn2ccc3nc(C)c(C(=O)N4CCN(c5ccccc5F)CC4)cc3c2=O)cc1	x	x	x	x	x	4.8%
O=C(O)c1ccccc1-c1ccccc1C(=O)Nc1ccc(-c2nc3cc(Cl)ccc3o2)cc1	11.2%	2.8%	62.4*	20.7%	26.4*	3.7%
COc1ccc(C(=O)N2CCCN(C)CC2)cc1S(=O)(=O)N1CCCc2ccccc21	-1.8%	-0.1%	51.3*	6.7%	25.9*	-0.3%
COc1ccc(NC(=O)c2noc3c2CCCCC3)cc1	-17.8%	4.5%	82.6*	-0.4%	41.9*	-0.8%
O=[N+]([O-])c1ccc(C(O)C[n+]2ccccc2)cc1 (stereo not drawn)	-19.3%	3.0%	x	8.3%	-0.8	-5.1%
CNC(=O)c1ccccc1NC(=O)C1CC(=O)N(C(C)C)C1 (stereo not drawn)	7.8%	3.4%	x	-1.8%	-3.6	-2.0%
Clc1ccc(-c2noc(/C=C/c3ccccc3)n2)cc1	-8.1%	-1.6%	-2.8	3.0%	8.9	-0.1%
Cc1ccc(NC(=O)c2noc3c2CCc2ccccc2-3)cc1	-14.8%	-0.9%	47.5*	3.1%	34.4*	-1.5%
COc1cc(OC)cc(C2=Cc3ccc(OC)cc3C(CC(C)=O)N2c2ccc(C#CCCO)cc2)c1 (stereo not drawn)	-3.2%	x	x	x	x	0.1%
Cc1nc(N=Nc2cc([N+](=O)[O-])ccc2Cl)c(COP(=O)(O)O)c(C=O)c1O	x	x	-11.0	22.3µM*	-11.0	x
O=C1NCCSC1c1ccccc1 (stereo not drawn)	-1.2%	x	x	x	x	-11.7%
Cc1ccc(S(=O)(=O)N(CC(=O)Nc2cccnc2)c2cc(Cl)ccc2C)cc1	x	x	x	x	x	1.0%
Cc1ccsc1-c1n[nH]c(=S)n1C1CCCCC1	1.8%	8.91µM*	12.5	-7.1%	-1.6	3.16µM*
CCCCN(CC)C(=O)c1cc2cc3ccc(Cl)cc3nc2o1	x	0.6%	63.8*	5.9%	33.2*	1.1%
Cc1cc(C)n(C(=O)c2cc3c(s2)CCCC3)n1	-17.8%	-6.2%	88.9*	-0.6%	18.6	2.4%
CCOC(=O)c1nc(S(C)(=O)=O)ncc1Cl	-0.6%	3.8%	25.0	0.7%	25.6*	-5.8%
CC(C)(C)C(=O)Nc1ccc2oc(-c3cc(F)c(F)cc3Cl)nc2c1	-1.1%	3.9%	58.8	3.4%	41.9*	-8.8%
COc1ccc(Br)cc1S(=O)(=O)N1CCCc2ccccc21	11.0%	4.0%	36.1*	-5.1%	19.8*	-0.4%
O=C(N/N=C/c1sc2ccccc2c1O)c1cccc2ccccc12	5.8%	-2.3%	40.4	-4.0%	25.0*	0.6%
